High-throughput results from PubChem BioAssay.
Most compounds without a hit are left out; they make up all but 19% or so of the library.
Lassa entry inh – qHTS for Inhibitors of binding or entry into cells for Lassa Virus; 300,000 tested, 1.2% active; Lassa virus pseudotype entry inhibition, cell reporter; Potency, µM (doses to about 37.9 µM), hits mostly inhibitors; calls by dose curve; tested in HEK293 cells; also: nearly all actives have a fitted effect of over 50% in size
Marburg entry inh – qHTS for inhibitors of binding or entry into cells for Marburg Virus | Marburg virus pseudotyped entry inhibition, cell reporter | AID 540276, 2011 | Potency, µM (series often up to 37.8 µM), actives largely listed as inhibitors | 300,000 tested, 1.8% active; calls by dose curve; tested in HEK293 cells
Shiga toxin inh – A qHTS for Small Molecule Inhibitors of Shiga Toxin; Vero cells, Shiga toxin protein synthesis inhibition reporter; inhibition, % at 38.7 µM; 290,000 tested, 9.2% active; in the data active = inhibition mostly above about 28%, no sharp cut-off; inactive = mostly below about 43%
Pf growth 96h – Primary qHTS for delayed death inhibitors of the malarial parasite plastid, 96 hour incubation; Potency, µM (series often up to 28.7 µM), usual class: inhibitors; 320,000 tested, 6.9% active; P. falciparum luciferase reporter growth, 96 h
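Luminescence readout: decreased luciferase signal marks inhibited growth of reporter-expressing P. falciparum in infected red cells (2% hematocrit, 0.05% parasitemia final), exposed to compound two generations (96 h, 37 C, 5% CO2).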
Pf growth 48h – Primary qHTS for delayed death inhibitors of the malarial parasite plastid, 48 hour incubation; P. falciparum luciferase growth in erythrocytes, 48 h; Potency, µM (top dose mostly 28.7 µM), usual class: inhibitors; 310,000 tested, 5.9% active
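Read-out is firefly luciferase luminescence from an integrated reporter in P. falciparum, so falling signal marks reduced parasite growth. Infected erythrocytes were at 2% hematocrit and 0.1% parasitemia (final) in Albumax-supplemented RPMI 1640.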
CHX counter – Cycloheximide Counterscreen for Small Molecule Inhibitors of Shiga Toxin; max response, %; 300,000 tested, 12% active; cell reporter, cycloheximide protein synthesis inhibition counterscreen; in the data active = max response mostly above about 13%, no sharp cut-off; inactive = mostly below about 14%; also: read at 38.3 µM for the half of the compounds with a filed dose
Large screens that a line does not name were inactive. Unless noted, calls follow the shape of the dose curve; as a rule, active = well fitted inhibition curve with a large enough effect; inconclusive = small, poorly fitted or top-dose-only effect, or another doubt; inactive = no such curve, though single readings can be large or run the other way.

COc1cccc(CNC(=O)CCNC(=O)C2CCN(S(=O)(=O)c3ccc(F)cc3)CC2)c1	none (no result: Lassa entry inh, Marburg entry inh)
O=C(COc1ccccc1)Nc1ccc2c(c1)nc1n2CCSC1	CHX counter 24
COc1ccc(-c2cc(-c3cccs3)c(C#N)c(SCC(=O)NCc3ccco3)n2)cc1	Lassa entry inh inconclusive, Marburg entry inh 0.46µM
OC(CNC1CCCCC1)C(F)(F)F (configuration not stated)	none
COc1ccccc1NS(=O)(=O)c1cccc(NC(=O)Nc2cccc(Cl)c2)c1	Lassa entry inh 13µM, Marburg entry inh inconclusive, Pf growth 96h inconclusive, Pf growth 48h inconclusive
COc1ccc(S(=O)(=O)Nc2cc(Sc3ncn[nH]3)c(O)cc2C)cc1	none (no result: Shiga toxin inh, Pf growth 96h, Pf growth 48h, CHX counter)
CC1=C(C(=O)OCc2ccccc2)C(c2ccc(-c3ccccc3)cc2)NC(=O)N1CCCCCC(=O)O (configuration not stated)	Lassa entry inh inconclusive, Pf growth 96h inconclusive
COc1cccc(COC(=O)c2cc(S(=O)(=O)N3CCCCC3)ccc2N2CCOCC2)c1OC	Pf growth 96h inconclusive, Pf growth 48h 6.6µM (no result: Shiga toxin inh, CHX counter)
CC1=C(C(=O)OCc2ccccc2)C(c2ccc([N+](=O)[O-])cc2)NC(=O)N1CCCCCC(=O)O (configuration not stated)	Pf growth 96h inconclusive, Pf growth 48h inconclusive
N#Cc1c[nH]n2c(NC3CCCC3)c(-c3ccc(Br)cc3)nc12	Marburg entry inh inconclusive (no result: Shiga toxin inh, Pf growth 96h, Pf growth 48h, CHX counter)
COc1ccc(COC(=O)N/N=C2/C[C@@H](O)[C@@H](O)[C@@H]3[C@@H]4C(=O)N(Cc5ccccc5)C(=O)[C@H]4CC[C@H]23)cc1	none (no result: Lassa entry inh, Shiga toxin inh, Pf growth 96h, Pf growth 48h, CHX counter)
O=C(C[n+]1ccccc1)Nc1cc(C(F)(F)F)ccc1Cl	none
O=C(NCC1CCCO1)C(c1ccc(F)cc1)N(C(=O)Cn1nnc(-c2ccc(F)cc2)n1)c1cccc(O)c1 (configuration not stated)	Marburg entry inh 10µM, Pf growth 48h inconclusive
CC1CCN(Cc2cc(=O)oc3ccc(C(C)C)cc23)CC1	Pf growth 96h 1.9µM, Pf growth 48h 3.3µM (no result: Lassa entry inh, Marburg entry inh)
Cc1ccccc1NC(=S)NNC(=O)c1csc2c1CCC(C)C2 (configuration not stated)	Marburg entry inh inconclusive, Shiga toxin inh 78, CHX counter 35 (no result: Pf growth 96h)
C#CCOCCOCCOCCNc1nc(N2CCN(C(=O)[C@H]([C@@H](C)CC)n3cc([C@@H](N)Cc4ccc(O)cc4)nn3)CC2)nc(N2CCN(C(=O)[C@H](Cc3cc4ccccc4[nH]3)n3cc([C@@H](N)C(C)CC)nn3)CC2)n1 (some centres not stated)	Pf growth 96h 12µM, Pf growth 48h inconclusive (no result: Lassa entry inh, Marburg entry inh)
CCOC(=O)Cc1cc(-c2ccc(OC)cc2)nc2ccc3ccccc3c12	none
CC(C)CC(O)(CC(C)C)C(=O)NNc1ccccc1	none
COCCOC(=O)C1=C(C)NC(=O)NC1c1c(Cl)nc2c(C)cccn2c1=O (configuration not stated)	Pf growth 96h inconclusive
Clc1c2c(nc3ccccc13)CCC2	none (no result: Lassa entry inh, Marburg entry inh)
Cc1cc(C)c2nc(NC3=NCN(CCN4CCOCC4)CN3)nc(C)c2c1	Pf growth 48h inconclusive (no result: Lassa entry inh)
COC(=O)c1sccc1N/N=C/c1ccc(OC)c(OC)c1OC	Lassa entry inh inconclusive, Marburg entry inh inconclusive, Shiga toxin inh 39.2, CHX counter 46.7
CC[n+]1c(/C=C(/C)SC)sc2ccccc21	Pf growth 96h inconclusive, Pf growth 48h 1.65µM
CSc1nc2ccccc2n1CC(=O)Nc1c(C)cccc1C	Pf growth 96h 7.38µM
COc1ccccc1OC(=O)Nc1ccc(Cl)cc1	Shiga toxin inh 58, CHX counter 32 (no result: Lassa entry inh, Marburg entry inh, Pf growth 48h)
Cc1cc(NC(=O)CN2CCOCC2)n(-c2ccccc2)n1	none
Cc1ccc2nc(-c3cc(-c4ccccc4)no3)cn2c1	Lassa entry inh 0.891µM, Marburg entry inh inconclusive, Shiga toxin inh 113.5, CHX counter 48.6
COc1cc(S(=O)(=O)NC(C)C)ccc1Cl	Lassa entry inh inconclusive, Pf growth 96h inconclusive (no result: Pf growth 48h)
CCOc1cc(C(=O)N2CCC(CC3CC(c4ccc(Cl)cc4)=NO3)(C(=O)NCC3CCCCC3)CC2)cc(OCC)c1OCC (configuration not stated)	Pf growth 96h 0.23µM, Pf growth 48h 0.29µM (no result: Lassa entry inh, Marburg entry inh)
CCc1ccc(O)c(N=Cc2ccccc2O)c1	Shiga toxin inh 71.0, Pf growth 48h inconclusive, CHX counter 14.8 (no result: Pf growth 96h)
C/C(=N\NC(=S)NC1CCCCC1)c1cccc(C(F)(F)F)c1	Pf growth 96h inconclusive, Pf growth 48h 3.7µM (no result: Lassa entry inh, Marburg entry inh)
O=C(CN(C1CCCCC1)S(=O)(=O)c1ccc(Cl)cc1)NCc1cccnc1	Lassa entry inh inconclusive, Pf growth 48h inconclusive
CC(=O)Nc1ccc(/C(C)=N/NC(=O)c2ccncc2)cc1	none
N=C1C(c2nc3ccccc3[nH]2)=C(O)CN1c1ccccc1	Lassa entry inh inconclusive (no result: Pf growth 48h)
O=[N+]([O-])c1ccccc1CN1CC=C(c2ccc(F)cc2)CC1	Shiga toxin inh 23, CHX counter 17 (no result: Lassa entry inh, Marburg entry inh)
CCOc1ccc(N(CC(=O)NCCSCc2ccco2)S(=O)(=O)c2ccc(C)cc2)cc1	Lassa entry inh inconclusive, Pf growth 96h 8.3µM, Pf growth 48h inconclusive
N/C(=N\OC(=O)COc1ccccc1)c1ccncc1	Shiga toxin inh 83, CHX counter 43 (no result: Lassa entry inh, Marburg entry inh)
C(=Cc1cnnc2ccccc12)c1ccccc1	Marburg entry inh inconclusive (no result: Shiga toxin inh, Pf growth 96h, Pf growth 48h, CHX counter)
C[C@H]1C(=O)N(C)CCN1Cc1cn(C)nc1-c1ccc(Oc2ccccc2)cc1	Marburg entry inh inconclusive, Pf growth 48h inconclusive
CC(C)N(Cc1cc2ccccc2[nH]c1=O)C(=O)c1cccnc1	none
Cc1ccc(-n2c(O)c(C=Nc3ccccc3-c3n[nH]c(=S)[nH]c3=O)c3ccccc3c2=O)c(C)c1	Marburg entry inh inconclusive
CCOc1cc(/C=C2/C(=N)N3C(=NC2=O)SN=C3S(C)(=O)=O)ccc1OS(=O)(=O)c1ccccc1	Pf growth 96h inconclusive (no result: Lassa entry inh, Marburg entry inh)
O=c1c2[nH]c3ccccc3c2nc(SCc2ccccc2F)n1-c1ccc(F)cc1	none (no result: Marburg entry inh, Shiga toxin inh, Pf growth 96h, Pf growth 48h, CHX counter)
CCOc1ccc2nc(NC(=O)c3ccccn3)sc2c1	Lassa entry inh inconclusive, Marburg entry inh inconclusive, Shiga toxin inh 45, CHX counter 24
N#Cc1c(N)n(CCOC(=O)c2cccc(Br)c2)c2nc3ccccc3nc12	Pf growth 96h inconclusive
CC(C)(C)C1CCc2onc(C(=O)NC3CCCC3)c2C1 (configuration not stated)	Lassa entry inh inconclusive, Marburg entry inh inconclusive, Pf growth 48h inconclusive
O=S(=O)(/N=C(/Nc1ccccn1)c1ccc(Cl)cc1)c1ccc(Cl)cc1	Pf growth 96h inconclusive, CHX counter 49
CCOC(=O)c1c(Nc2ccccc2OCCOC)n[nH]c1C	Pf growth 96h 9.3µM, Pf growth 48h inconclusive (no result: Lassa entry inh, Marburg entry inh)
C#CCn1c(=NC(=O)c2ccc(Br)s2)sc2cc(NC(C)=O)ccc21	Marburg entry inh inconclusive
O=C(Nc1ccc(F)cc1)C(c1ccccc1)N1CCN(S(=O)(=O)c2c(F)cccc2F)CC1 (configuration not stated)	Marburg entry inh inconclusive, Pf growth 96h inconclusive, Pf growth 48h inconclusive
COc1cc(C2CC(=O)c3c([nH]c(C(=O)OCCOC(C)C)c3C)C2)cc(OC)c1OC (configuration not stated)	Lassa entry inh inconclusive, Marburg entry inh inconclusive, Pf growth 96h inconclusive, Pf growth 48h 7.4µM
COc1cccc(/C=C/C(=O)NNC(=O)c2ccncc2)c1OC	none (no result: Lassa entry inh, Marburg entry inh, Shiga toxin inh, CHX counter)
CCOC(=O)C1(CCOC)CCN(C(=O)c2ccc(CSC)o2)CC1	none (no result: Lassa entry inh, Marburg entry inh)
Cc1cc(C)c2c(n1)nn1c(N3CCN(c4ccccc4)CC3)cc(C)nc21	Pf growth 96h inconclusive, Pf growth 48h inconclusive
Cc1nnc(SCC(=O)N(C)CC(=O)Nc2ccc(F)cc2)n1Cc1ccccc1	Marburg entry inh inconclusive, Pf growth 48h 9.3µM
O=C(O)Cn1c(O)c(C=Nc2ccccc2)sc1=S	Marburg entry inh inconclusive, Pf growth 96h inconclusive
CCCCN=C1NN=C(c2ccc(C)c(C)c2)CS1	Marburg entry inh inconclusive, Shiga toxin inh 87, Pf growth 96h inconclusive, Pf growth 48h inconclusive, CHX counter 44
